Calls of active or inactive are those of the source.

Assay [1] can be described thus: small molecules captured by biotinylated probe aFSTL3 – biochemical, small-molecule microarray, fluorescence 635/667, stem cell growth factor project, primary screen (AID 1064).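 Further: measures binding of the biotinylated anti-FSTL3 antibody to printed compounds.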 Particulars: higher = more signal.
Assay [2] in a line: binders from COS7 lysate, DM2A8 probe, primary screen, torsin A project, cell lysate, small-molecule microarray, fluorescence 635/667 (AID 1065). To be noted: higher = more signal, COS7 lysate expressing mutant human TOR1A.
Assay [3] is described as follows: small molecules captured by biotinylated probe aFGF2 – biochemical, small-molecule microarray, fluorescence 635/667, stem cell growth factor project, primary screen (AID 1067).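 Further: measures binding of biotinylated aFGF2 protein to printed compounds on slides; z-score merges feature fluorescence and signal-to-noise across triplicate slides.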 Particulars: higher = more signal.
Assay [4] is described as follows: small molecules captured by biotinylated probe aFGF10 – biochemical, small-molecule microarray, fluorescence 635/667, stem cell growth factor project, primary screen (AID 1071).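 Further: score merges 667 nm spot intensity and signal to noise from triplicate slides.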 To be noted: higher = more signal.
Assay [5] concerns the target Neurogenic locus notch homolog protein 2 (Homo sapiens) (UniProt Q04721). The assay can be described thus: small molecules binding Notch2 protein – biochemical, small-molecule microarray, 635 nm fluorescence, stem cell growth factors, primary screen (AID 1073). To be noted: higher = more signal.
Assay [6] has as its target Pro-neuregulin-1, membrane-bound isoform (Homo sapiens) (UniProt Q02297). Put plainly: small molecules binding neuregulin-1 protein – biochemical, small-molecule microarray, fluorescence 635/667, psychiatric disease protein project, primary screen (AID 1075).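 Further: score combines 667 nm spot fluorescence with signal to noise.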 Particulars: NRG1 binding, 635 nm fluorescence, higher = more signal.
The subject of assay [7] is Neuregulin-1 EGF-like domain. Put plainly: small molecules binding NRG1 EGF domain – biochemical, small-molecule microarray, 635 nm fluorescence, primary screen (AID 1081).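 Further: binding of the protein to compounds printed on small-molecule microarray slides.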 Particulars: higher = more signal.
Assay [8] in a line: FRG1 expression reporter modulators in myotubes – cell-based, C2C12 myotubes, firefly/Renilla luciferase, luminescence, FRG1 inhibition for FSHD, primary screen (AID 1084). Particulars: FRG1 promoter luciferase, higher = more signal, called active from +8 up or from −8 down.
A short description of assay [9]: small molecules captured by biotinylated probe aFST – biochemical, small-molecule microarray, fluorescence 635/667, stem cell growth factor project, primary screen (AID 1086).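 Further: score merges 667 nm fluorescence with signal-to-noise of each printed compound spot.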 Particulars: higher = more signal.
Assay [10] is described as follows: binders of probe aHhip on microarray, primary screen, stem cell growth factor project, biochemical, small-molecule microarray, fluorescence 635/667 (AID 1087).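 Further: score merges spot fluorescence at 667nm with spot signal to noise ratio.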 To be noted: higher = more signal.
Assay [11] has as its system PRMT1 (protein arginine N-methyltransferase 1). The assay can be described thus: small molecules binding arginine methyltransferase PRMT1 – biochemical, small-molecule microarray, 635 nm fluorescence, primary screen (AID 1088).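 Further: binding of Prmt1 protein to compounds spotted on small-molecule microarray slides.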 Particulars: higher = more signal.
The nature of assay [12]: growth effects on S. cerevisiae YJM789 – YJM789 clinical isolate, OD600, 24 h, basal, primary screen (AID 1089).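 Further: growth of clinical yeast isolate S. cerevisiae YJM 789 seeded 1000 cells per well; test concentration not given here.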 Particulars: higher = more signal, called active from +8 up or from −8 down.
Assay [13] in a line: S. pombe growth modifiers, basal conditions – strain 972, OD600, 24 h, no modulator, primary screen (AID 1090).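 Further: basal condition with compound alone and no growth modifier present; test concentration not given here.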 Particulars: S. pombe 972 growth, higher = more signal, called active from +8 up or from −8 down.
The nature of assay [14]: budding yeast growth modifiers under rapamycin – strain BY4716, OD600, 96 h, primary screen (AID 1091). Further: test concentration not given here. Particulars: S. cerevisiae BY4716 + rapamycin, higher = more signal, called active from +8 up or from −8 down.
Assay [15] has as its target Torsin-1A-interacting protein 2 (Homo sapiens) (UniProt Q8NFQ8). The assay can be described thus: small molecules binding lysate-expressed LULL1 – cell lysate, human LULL1 lysate, 635/667 nm fluorescence, primary screen (AID 1092).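 Further: probe is lysate of COS7 cells overexpressing human LULL1; score merges per-feature 667 nm fluorescence with signal-to-noise.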 Particulars: small-molecule microarray, hLULL1 lysate binding, 635 nm fluorescence; higher = more signal.
Assay [16] can be described thus: optical density change of DRC41 E. coli – strain DRC41, OD650, 24 h, E. coli filamentation project, primary screen (AID 1093).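 Further: MC1000 strain lacking acrAB efflux and sulA so SOS filamentation is blocked; test concentration not given here.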 Particulars: E. coli DRC41 growth, higher = more signal, called active from +8 up or from −8 down.
The nature of assay [17]: probe aLefty2 binding to arrayed compounds – biochemical, biotinylated probe, 635/667 nm fluorescence, primary screen (AID 1094).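 Further: score merges spot fluorescence near 667 nm with spot signal-to-noise ratio.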 To be noted: small-molecule microarray, higher = more signal.
Assay [18] deals with Noggin (protein binding on small-molecule microarray). The assay can be described thus: small molecules binding Noggin protein – biochemical, 635/667 nm fluorescence, primary screen (AID 1095).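 Further: score merges 667 nm feature fluorescence with signal to noise over triplicate slides.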 To be noted: 635 nm fluorescence, higher = more signal.
For assay [19], the target named is Neurogenic locus notch homolog protein 3 (Homo sapiens) (UniProt Q9UM47). Put plainly: small molecules binding NOTCH3 protein – biochemical, 635/667 nm fluorescence, primary screen (AID 1096). Particulars: small-molecule microarray, 635 nm fluorescence, higher = more signal.
Assay [20] in a line: probe aEGFR binding to arrayed compounds – biochemical, biotinylated probe, 635/667 nm fluorescence, primary screen (AID 1097).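 Further: probe is a biotinylated anti-EGFR antibody binding compounds printed on slides; score combines fluorescence near 667 nm and signal to noise of each spot.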 Particulars: small-molecule microarray, higher = more signal.

Sequence of Pro-neuregulin-1, membrane-bound isoform (Homo sapiens) (Q02297 whole entry, looked up, the tested form may be a part, canonical isoform): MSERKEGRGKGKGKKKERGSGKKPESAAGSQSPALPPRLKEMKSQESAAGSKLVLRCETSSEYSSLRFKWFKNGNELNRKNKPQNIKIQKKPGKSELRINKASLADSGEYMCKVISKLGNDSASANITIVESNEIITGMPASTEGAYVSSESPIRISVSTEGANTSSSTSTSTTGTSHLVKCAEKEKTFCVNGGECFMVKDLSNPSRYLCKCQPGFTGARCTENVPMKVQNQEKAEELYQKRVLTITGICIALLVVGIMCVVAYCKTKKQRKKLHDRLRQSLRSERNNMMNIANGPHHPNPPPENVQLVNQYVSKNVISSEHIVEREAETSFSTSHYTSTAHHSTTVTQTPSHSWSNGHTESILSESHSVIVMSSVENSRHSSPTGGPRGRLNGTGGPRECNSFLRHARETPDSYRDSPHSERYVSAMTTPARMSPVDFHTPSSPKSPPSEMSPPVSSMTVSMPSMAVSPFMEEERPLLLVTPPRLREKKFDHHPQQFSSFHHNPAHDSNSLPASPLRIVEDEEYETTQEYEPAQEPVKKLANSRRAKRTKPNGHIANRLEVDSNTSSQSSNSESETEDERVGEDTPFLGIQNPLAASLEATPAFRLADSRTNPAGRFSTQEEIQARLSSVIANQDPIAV
Sequence of Neurogenic locus notch homolog protein 2 (Homo sapiens) (Q04721 whole entry, looked up, canonical isoform): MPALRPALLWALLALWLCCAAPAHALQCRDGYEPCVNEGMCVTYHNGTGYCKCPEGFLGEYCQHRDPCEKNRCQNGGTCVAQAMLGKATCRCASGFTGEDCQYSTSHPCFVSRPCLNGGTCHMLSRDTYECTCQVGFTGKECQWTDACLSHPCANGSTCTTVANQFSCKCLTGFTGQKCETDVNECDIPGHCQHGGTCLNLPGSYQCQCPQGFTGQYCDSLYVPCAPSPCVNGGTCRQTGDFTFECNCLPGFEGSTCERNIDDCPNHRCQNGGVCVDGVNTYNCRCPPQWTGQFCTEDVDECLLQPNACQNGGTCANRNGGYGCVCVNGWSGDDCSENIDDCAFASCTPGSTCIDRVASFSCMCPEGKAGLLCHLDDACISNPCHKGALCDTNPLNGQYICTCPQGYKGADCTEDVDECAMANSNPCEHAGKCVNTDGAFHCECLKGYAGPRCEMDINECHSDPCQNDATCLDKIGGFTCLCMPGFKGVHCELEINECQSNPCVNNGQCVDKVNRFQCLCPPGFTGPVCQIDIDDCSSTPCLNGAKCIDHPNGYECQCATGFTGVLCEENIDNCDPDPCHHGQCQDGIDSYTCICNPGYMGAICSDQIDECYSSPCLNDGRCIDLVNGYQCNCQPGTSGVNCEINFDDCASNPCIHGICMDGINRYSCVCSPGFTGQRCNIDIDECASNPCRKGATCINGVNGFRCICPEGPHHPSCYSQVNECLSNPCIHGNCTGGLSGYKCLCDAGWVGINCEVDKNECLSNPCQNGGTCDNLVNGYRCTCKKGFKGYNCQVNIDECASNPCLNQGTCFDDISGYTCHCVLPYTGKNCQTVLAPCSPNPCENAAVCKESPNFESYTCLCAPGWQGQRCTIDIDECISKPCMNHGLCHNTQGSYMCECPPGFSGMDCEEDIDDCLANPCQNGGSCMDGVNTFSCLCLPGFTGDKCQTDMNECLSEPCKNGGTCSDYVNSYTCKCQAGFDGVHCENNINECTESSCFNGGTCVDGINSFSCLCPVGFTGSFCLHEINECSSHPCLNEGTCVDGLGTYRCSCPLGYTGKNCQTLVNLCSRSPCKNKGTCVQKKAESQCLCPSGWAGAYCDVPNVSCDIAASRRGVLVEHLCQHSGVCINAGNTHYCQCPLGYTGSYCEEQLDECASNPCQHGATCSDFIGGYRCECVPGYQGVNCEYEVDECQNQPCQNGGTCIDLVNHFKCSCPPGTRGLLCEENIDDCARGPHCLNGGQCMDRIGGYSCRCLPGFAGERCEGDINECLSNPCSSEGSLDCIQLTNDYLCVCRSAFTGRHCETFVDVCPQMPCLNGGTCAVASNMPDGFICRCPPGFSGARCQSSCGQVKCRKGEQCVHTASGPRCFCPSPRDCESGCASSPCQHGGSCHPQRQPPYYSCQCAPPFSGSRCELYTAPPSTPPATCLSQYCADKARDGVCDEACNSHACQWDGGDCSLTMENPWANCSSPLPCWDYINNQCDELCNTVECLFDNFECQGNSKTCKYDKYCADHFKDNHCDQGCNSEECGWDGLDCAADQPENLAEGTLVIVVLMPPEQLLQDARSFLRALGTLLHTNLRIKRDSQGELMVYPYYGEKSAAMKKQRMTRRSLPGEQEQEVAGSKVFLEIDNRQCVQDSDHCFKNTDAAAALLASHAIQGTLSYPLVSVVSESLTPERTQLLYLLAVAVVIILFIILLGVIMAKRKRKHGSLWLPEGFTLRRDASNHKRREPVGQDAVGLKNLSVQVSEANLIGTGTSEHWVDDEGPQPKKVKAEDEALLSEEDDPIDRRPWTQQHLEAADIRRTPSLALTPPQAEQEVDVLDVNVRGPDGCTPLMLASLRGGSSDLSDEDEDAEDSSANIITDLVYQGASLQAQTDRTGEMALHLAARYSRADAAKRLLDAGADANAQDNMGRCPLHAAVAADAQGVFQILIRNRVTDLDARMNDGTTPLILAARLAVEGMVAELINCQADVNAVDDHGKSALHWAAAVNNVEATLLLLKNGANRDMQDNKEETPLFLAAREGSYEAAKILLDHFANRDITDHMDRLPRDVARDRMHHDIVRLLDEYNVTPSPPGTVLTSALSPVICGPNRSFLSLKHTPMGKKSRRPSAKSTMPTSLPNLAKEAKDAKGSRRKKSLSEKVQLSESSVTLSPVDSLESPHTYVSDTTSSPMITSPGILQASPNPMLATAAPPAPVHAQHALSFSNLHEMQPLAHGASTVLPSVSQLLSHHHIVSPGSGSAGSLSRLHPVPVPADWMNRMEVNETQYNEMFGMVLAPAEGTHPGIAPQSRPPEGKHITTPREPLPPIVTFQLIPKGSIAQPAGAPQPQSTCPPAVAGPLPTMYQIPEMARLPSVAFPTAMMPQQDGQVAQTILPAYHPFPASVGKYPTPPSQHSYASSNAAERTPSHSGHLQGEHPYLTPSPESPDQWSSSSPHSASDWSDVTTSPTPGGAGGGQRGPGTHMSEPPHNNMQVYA
Sequence of Torsin-1A-interacting protein 2 (Homo sapiens) (Q8NFQ8 whole entry, looked up): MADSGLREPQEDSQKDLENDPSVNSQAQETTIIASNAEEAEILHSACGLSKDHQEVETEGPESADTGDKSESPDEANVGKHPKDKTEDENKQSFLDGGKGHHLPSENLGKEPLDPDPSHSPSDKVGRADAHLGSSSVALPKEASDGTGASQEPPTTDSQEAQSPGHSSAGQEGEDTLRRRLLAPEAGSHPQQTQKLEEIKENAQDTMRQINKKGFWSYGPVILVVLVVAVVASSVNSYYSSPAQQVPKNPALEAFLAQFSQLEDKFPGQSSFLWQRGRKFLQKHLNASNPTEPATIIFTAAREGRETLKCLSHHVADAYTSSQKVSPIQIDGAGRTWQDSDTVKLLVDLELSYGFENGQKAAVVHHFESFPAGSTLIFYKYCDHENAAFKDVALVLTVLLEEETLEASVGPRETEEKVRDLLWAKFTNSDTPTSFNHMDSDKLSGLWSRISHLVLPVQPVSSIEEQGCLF

In the case of `C[C@@H]1NC(=O)[C@H](Cc2ccccc2)NC(=O)[C@@]23C(=O)N[C@@H](Cc4ccccc4)C2[C@H](C)[C@@]2(C)O[C@H]2C3/C=C/C/C=C\CNC1=O` (stereo not given in full), the composite z-score in assay [1] was -0.191; in assay [2], -0.0483; in assay [3], -0.111; in assay [4], 0.0009; in assay [5] it was -0.315; in assay [6], -0.318. Moreover, the composite z-score in assay [7] is -0.603; in assay [9], -0.784; in [10] it was 0.122; in [11], -0.747; in [15], -1.73; in [17] it was -0.174. For the same molecule, the composite z-score is 0.0939 in assay [18], -0.769 in assay [19] and -0.171 in [20]. Further, the z-score was -0.225 (inactive) in assay [8]; 0.723 (inactive) in [12]; 0.0909 (inactive) in assay [13]; 0.937 (inactive) in assay [14]; -1.38 (inactive) in assay [16].

In the case of `COc1cc2c(cc1OC)CN(C(=O)[C@H]1[C@@H]3C(=O)O[C@@H](c4ccccc4)[C@@H](c4ccccc4)N3[C@@H](c3ccccc3OCCO)[C@]13C(=O)Nc1ccc(C#CC4(O)CCCCCC4)cc13)CC2`, the composite z-score in [1] is -0.0648; in assay [2], 0.705; in [3], 0.0605; in assay [4] it was 1.01; in [5] it was 1.1; in assay [6], 1.76. The composite z-score is 1.35 in assay [7]; 0.319 in assay [9]; 0.245 in [10]; 1.55 in assay [11]; 2.83 in assay [15]; 0.0028 in assay [17]. The composite z-score in assay [18] was 1.19; in [19] it was 1.11; in assay [20], 0.0965. For the same molecule, the z-score was -2.24 (inactive) in assay [8]; 1.71 (inactive) in assay [12]; 0.519 (inactive) in [13]; 4.28 (inactive) in assay [14]; 2.54 (inactive) in [16].

As for `C/C(=N\O)C(=O)NCCCCCNC(=O)OCc1ccccc1`, the composite z-score is -0.286 in [1]; 0.135 in assay [2]; -0.0711 in [3]; 0.418 in [4]; 0.475 in assay [5]; 0.0391 in assay [6]. Further, the composite z-score was 0.619 in assay [7]; 0.271 in assay [9]; -0.226 in assay [10]; -0.214 in [11]; 0.63 in [15]; -0.0741 in assay [17]. In addition, the composite z-score worked out at 0.65 in [18], 0.996 in [19] and 0.0221 in [20]. For the same molecule, the z-score in assay [8] is 0.725 (inactive); in [12], -0.286 (inactive); in [13] it was -0.966 (inactive); in assay [14] it was -1.27 (inactive); in assay [16], 2.03 (inactive).

Regarding `CCOC(=O)C[C@H]1[C@H](OC(=O)Cc2ccc3c(c2)OCO3)[C@@H](NC(=O)CC(C)C)c2cc(OCCCO)ccc2N1C(=O)c1ccccc1`, the composite z-score was -0.0798 in [1]; 0.128 in assay [2]; 0.0021 in [3]; 0.782 in [4]; 0.797 in assay [5]; -0.0284 in [6]. For the same molecule, the composite z-score in assay [7] is 0.855; in assay [9], 0.0004; in assay [10], -0.0994; in assay [11], 0.53; in [15], 0.836; in [17] it was -0.0127. Moreover, the values for the composite z-score in assay [18], in assay [19] and in assay [20] were 0.542, 0.417 and 0.0253, respectively. Besides, the z-score is -1.2 (inactive) in [8]; -0.211 (inactive) in assay [12]; -1.36 (inactive) in assay [13]; -0.66 (inactive) in assay [14]; 1.6 (inactive) in assay [16].

On to `O=C1OCCC=C[C@H]2OC34C=CCN(Cc5ccccc5)C(=O)[C@H]3N(CCO)C(=O)[C@@H]4C12` (stereo not given in full), for which the composite z-score is 0.672 in assay [1]; -0.465 in assay [2]; -0.183 in [3]; -0.575 in assay [4]; -0.607 in [5]; -0.419 in assay [6]. The composite z-score was -0.574 in assay [7]; -0.402 in assay [9]; -0.0645 in assay [10]; -1.05 in assay [11]; -0.89 in assay [15]; -0.172 in assay [17]. Moreover, the composite z-score in assay [18] is -0.526; in assay [19] it was -0.634; in assay [20] it was -0.304. The z-score was 0.135 (inactive) in assay [8]; -2.04 (inactive) in [12]; -4.14 (inactive) in assay [13]; -1.5 (inactive) in [14]; 2.71 (inactive) in assay [16].

The record behind these values is PubChem BioAssay.
